Screening data deposited in PubChem BioAssay by several laboratories.
AI-2 QS modul – modulates the Vibrio harveyi AI-2 quorum sensing system; Vibrio harveyi JMH597 AI-2 luminescence/OD600 ratio, 9 h; hits give low values; strain lacks LuxN and CqsS sensors; 0 = neutral-control median; activity change, % at 7.5 µM; hit rate 0.4% among 300,000; AID 2094; in the data active = activity change below about -75%, passing the limit was not always enough; inconclusive = no clear call, values can overlap the other calls;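 note: luminescence divided by OD600 gain over 9 h not by final OD600 alone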
MLLE-PAM2 inh – blocks PAM2 peptide binding to the PABP1 MLLE domain. P11940. GST-MLLE / FITC-PAM2 fluorescence polarization. hit rate 0.36% among 360,000. inhibition, % at 20 µM. AID 588489; in the data active = inhibition above about 35%, passing the limit was not always enough
ABCB6 inh MLPCN – human ABCB6 transporter inhibition; K562-ABCB6 porphyrin accumulation, flow cytometry, 1 h; hits give low values; hit rate 0.19% among 360,000; fluorescence ratio to DMSO, % at 10 µM;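 active = fluorescence ratio to DMSO below 75%, the collection mean minus 3 SD; inconclusive = too few cells collected in the well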;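 note: signal is porphyrin accumulated inside mitochondria; lower ratio means ABCB6 inhibition with less porphyrin fluorescence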
PHOSPHO1 block – blocks human PHOSPHO1 phosphatase activity; recombinant PHOSPHO1, absorbance phosphatase assay; hit rate 1.1% among 290,000; inhibition, % at 13.3 µM; AID 1565; in the data active = inhibition above about 60%
Target sequence (Q8TCT1 whole entry, looked up): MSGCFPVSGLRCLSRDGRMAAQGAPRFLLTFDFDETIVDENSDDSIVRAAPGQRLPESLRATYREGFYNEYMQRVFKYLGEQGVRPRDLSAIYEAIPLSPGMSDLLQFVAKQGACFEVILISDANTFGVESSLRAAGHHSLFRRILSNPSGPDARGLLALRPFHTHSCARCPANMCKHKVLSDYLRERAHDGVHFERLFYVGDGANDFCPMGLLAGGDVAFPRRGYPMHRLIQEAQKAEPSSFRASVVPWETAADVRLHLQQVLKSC
PABP polyA inh – blocks human PABP binding to poly(A) RNA. P11940. fluorescence polarization. calls only at 35 µM. hit rate 1% among 290,000. AID 2014;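 note: calls also rest on retests at 20 µM and on dose response follow-up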
eIF4H FP inh – inhibitors of RNA binding by human eIF4H | Q15056 | eIF4H fluorescence polarization binding assay | inhibition, % at 35 µM | hit rate 0.94% among 290,000 | AID 2012;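 note: calls also rest on retests at 20 µM and on dose response follow-up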
Large screens that a line does not name were inactive. Only some compounds are listed: those with a hit (about 2.6% of all), similar ones and a draw of the others. Unless noted, the rule behind the calls is not given here.

COc1ccc(-c2ccc(CCC(=O)O)n2NC(=O)c2ccc(O)cc2)cc1	PHOSPHO1 block 62.8
Cc1ccc(C(=O)Nc2nc(C(N)Cc3ccc(C(F)(F)F)cc3)cs2)cc1 (stereo not given)	none (no result: AI-2 QS modul, PHOSPHO1 block, PABP polyA inh, eIF4H FP inh)
Cc1ccc(C(=O)NC(=S)Nc2ccc(N3CCN(C(=O)c4ccco4)CC3)cc2)cc1	MLLE-PAM2 inh 40.4
CCc1nnc(NC(=O)c2cc(-c3ccccn3)nc3ccc(Br)cc23)s1	PHOSPHO1 block 72.0
CN(C)CCNc1ncnc2c1ncn2[C@H]1CN(Cc2cccs2)C[C@@H](CO)O1	none (no result: AI-2 QS modul, PHOSPHO1 block, PABP polyA inh, eIF4H FP inh)
CCCCCCN1CCN(C2CN(Cc3cn(Cc4cccc(C(F)(F)F)c4)nn3)S(=O)(=O)C2)CC1 (stereo not given)	none (no result: AI-2 QS modul, MLLE-PAM2 inh, PHOSPHO1 block, PABP polyA inh, eIF4H FP inh)
Cc1ccccc1CSCC(=O)NC(=O)NCc1ccco1	PABP polyA inh active, eIF4H FP inh 55
Cc1ccc(C)c(S(=O)(=O)Nc2ccc3oc(C)c(C(=O)O)c3c2)c1	PABP polyA inh active, eIF4H FP inh 87
O=C(NC1(C(F)(F)F)NC(=O)N(Cc2ccco2)C1=O)c1cccs1 (stereo not given)	PABP polyA inh active, eIF4H FP inh 92
CC1CC1C(=O)OCC(=O)Nc1ccc2[nH]c(=O)[nH]c2c1 (stereo not given)	PABP polyA inh active, eIF4H FP inh inconclusive
CCC1CC(C(=O)O)CC(=O)N1 (stereo not given)	none (no result: AI-2 QS modul, PHOSPHO1 block, PABP polyA inh, eIF4H FP inh)
COc1ccc(C2=CC3=C(Br)C(=O)C(C)(O)C(=O)C3=CO2)cc1 (stereo not given)	PABP polyA inh active
CCCOc1ccc(OCCSc2nnc(N)s2)cc1	none (no result: MLLE-PAM2 inh)
O=C(CCSc1ccccc1)NC1CCCCCC1	PABP polyA inh active
Cc1ccc(S(=O)(=O)NCc2ccc(C(=O)N3CCN(c4ccccc4)CC3)cc2)cc1	PHOSPHO1 block 73
CCn1c(SCC(=O)N/N=C/C(C)=C\c2ccco2)nnc1-c1ccccc1	PABP polyA inh active, eIF4H FP inh 51
CCn1c(-c2cc3ccccc3cc2O)n[nH]c1=S	PHOSPHO1 block 92
Cc1ccc(C2(C)NC(=O)N(CC(=O)NNC(=O)c3cc(C)oc3C)C2=O)cc1 (stereo not given)	AI-2 QS modul -79.5 (no result: PHOSPHO1 block, PABP polyA inh, eIF4H FP inh)
CC(=O)c1c(C)oc2ccc(NS(=O)(=O)c3ccc(C)cc3)cc12	none
O=C(NC1CC1)c1ccc(F)cc1Cl	none
C/C(=N/NC(=O)c1cc2ccccc2cc1O)C1C(=O)c2ccccc2C1=O	PABP polyA inh active
O=C(CSc1ccccc1F)NC(=O)NCc1ccco1	PABP polyA inh active, eIF4H FP inh 77
Cc1cccc(C(=O)Nc2ccc(C(=O)Nc3ccc(O)cc3)cc2)c1	PHOSPHO1 block 62
C=C(C)CSc1nnc([C@@H]2CCCN2C(=O)OC(C)(C)C)o1	none
CC1(C(=O)Nc2ccc(Cl)cc2)Cc2c(-c3ccc(C(N)=O)cc3)ccnc2O1 (stereo not given)	none (no result: AI-2 QS modul, PHOSPHO1 block, PABP polyA inh, eIF4H FP inh)
CCCC(=O)OCC(=O)Nc1ccc2[nH]c(=O)[nH]c2c1	none
CCCc1[nH]nc2c1C(c1ccc(OC(=O)N3CCOCC3)cc1)C(C#N)=C(N)O2 (stereo not given)	PHOSPHO1 block 63
CCN(CC)CCCN(C(=O)c1ccc(OC)cc1)c1nc(-c2ccc(OC)cc2)cs1	none
NC(=O)c1ccc(N2CCCCC2)c(N2C(=O)C3C4C=CC(C4)C3C2=O)c1 (stereo not given)	none
Cc1ccc(NS(=O)(=O)c2ccc3[nH]c(=O)oc3c2)cc1Cl	none (no result: AI-2 QS modul, PHOSPHO1 block, PABP polyA inh, eIF4H FP inh)
COc1cc(NS(=O)(=O)c2ccc(NC(=O)CSC3=NCCS3)cc2)nc(OC)n1	PHOSPHO1 block 76 (no result: MLLE-PAM2 inh, ABCB6 inh MLPCN)
Cc1nnc(NC(=O)CSc2nnc(-c3ccco3)n2C(C)C)s1	none (no result: AI-2 QS modul)
O=C(NNc1ccc(Cl)cc1)c1sccc1Cl	MLLE-PAM2 inh 42
CCNC(=O)C1(C)CCCN(C(=O)c2ccc(F)c(C)c2)C1 (stereo not given)	none (no result: AI-2 QS modul, PHOSPHO1 block, PABP polyA inh, eIF4H FP inh)
CC1=Nc2cc(C(=O)NCc3ccco3)ccc2Sc2ccc(C)cc21	AI-2 QS modul -98.4
C=CCn1c(COc2ccc(F)cc2)nnc1SCC(=O)N1CC(=O)Nc2ccccc21	PHOSPHO1 block 74
Cc1cc(Br)ccc1NC(=O)CCSc1ccccc1	none
CC1(OC(=O)C2CCCC2)C(=O)C=C2C=C(c3ccsc3)N(CCc3ccccn3)C=C2C1=O (stereo not given)	PABP polyA inh active
C=Cc1ccc(CC2(C)C(=O)Nc3ccc(-c4cccnc4)cc32)cc1 (stereo not given)	none (no result: AI-2 QS modul, PHOSPHO1 block, PABP polyA inh, eIF4H FP inh)
CC(NC(=O)c1ccccc1)C(=O)N/N=C/c1ccco1 (stereo not given)	none
N#C/C(=C(/O)COC(=O)CCc1ccc(S(=O)(=O)N2CCOCC2)cc1)c1nc2ccccc2[nH]1	PABP polyA inh active
COc1ccc(-c2ccc(CCC(=O)O)n2NC(N)=O)cc1	none
Cc1ccc(C2(C)NC(=O)N(CC(=O)NNC(=O)c3ccoc3C)C2=O)cc1 (stereo not given)	none (no result: PHOSPHO1 block, PABP polyA inh, eIF4H FP inh)
CC(C)CC(NC(=O)c1ccccc1)C(=O)N/N=C/c1ccco1 (stereo not given)	PABP polyA inh active, eIF4H FP inh 58
OCCCCCCNc1ccc(CCO)cc1	none (no result: AI-2 QS modul, PHOSPHO1 block, PABP polyA inh, eIF4H FP inh)
CCNC(=S)NNC(=O)Nc1ccccc1	PHOSPHO1 block 79
Cc1ccc(C(=O)Oc2coc(CSc3nnc(NC(=O)c4cccs4)s3)cc2=O)cc1	PABP polyA inh active, eIF4H FP inh 90.1
O=C(NC(=S)Nc1ccccc1)c1csnn1	MLLE-PAM2 inh 37
COc1ccc(C2(CNS(=O)(=O)c3ccccc3)CCOCC2)cc1	PHOSPHO1 block 64.3
Cc1cccc(/C=C/c2nc3ccccc3c(=O)n2Cc2ccccc2)c1	PABP polyA inh active, eIF4H FP inh 76
CCCC1CCc2c(sc(N)c2C(N)=O)C1 (stereo not given)	PHOSPHO1 block 95.4
Cc1nc2ccccc2c(=O)n1/N=C/c1c(O)ccc2ccccc12	none
Cc1c(Cl)cccc1NC(=S)NCCc1ccc(S(N)(=O)=O)cc1	MLLE-PAM2 inh 42.1
O=C(NNC(=O)c1ccccc1F)c1ccc2nc[nH]c2c1	none
CCCn1c(=O)c2sccc2n2c(CCCC(=O)NCc3ccco3)nnc12	PABP polyA inh active, eIF4H FP inh 78
O=C(NCc1ccccc1)c1cc(C2COCCN2C(=O)c2ccc3c(c2)CCO3)on1 (stereo not given)	none (no result: AI-2 QS modul, PHOSPHO1 block, PABP polyA inh, eIF4H FP inh)
Cc1ccc(Cc2c[nH]c(=S)s2)cc1	AI-2 QS modul -89
COc1cccc(NC(=O)COC(=O)Cc2ccc(Br)cc2)c1	none
COc1cc(NC(=O)Nc2nc(C(N)Cc3ccc(C(F)(F)F)cc3)cs2)cc(OC)c1OC (stereo not given)	none (no result: AI-2 QS modul, PHOSPHO1 block, PABP polyA inh, eIF4H FP inh)
CN(C)CCNc1oc(COc2ccc(Cl)cc2Cl)nc1C#N	PABP polyA inh active
N#Cc1c(N)nc2c(c1-c1ccccc1)CCCC2	none
CC1(Oc2ccc(Cl)cc2)CCN(Cc2ccc(-c3ccccn3)cc2)C1 (stereo not given)	none (no result: AI-2 QS modul, PHOSPHO1 block, PABP polyA inh, eIF4H FP inh)
CC(C)OCCCNS(=O)(=O)c1ccc2c(c1)oc(=O)n2C	none
